Source: PubChem BioAssay AID1159580 (chemical genetic matrix, 2015)
In all, about 5,500 compounds went through this assay and about 2,000 (36%) were called active. Inconclusive results (about 18%) are left out. No stated cut-off is given here; in the data, active means normalized growth mostly below about 0.91 (no sharp cut-off); inconclusive means no clear call, values can overlap the other calls; inactive means mostly above about 0.92. The list shows a part of the results.

Test: chemical genetic growth profiling, strain panel (AID 1159580);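 further: tested at 20 µM; growth read once vehicle control cultures reached saturation at 30 °C; 1 = growth at the plate median or of vehicle wells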
Settings: growth OD

Measured: normalized growth

CC[C@H]1OC(=O)[C@H](C)[C@@H](O[C@H]2C[C@@](C)(OC)[C@@H](O)[C@H](C)O2)[C@H](C)[C@@H](O[C@@H]2O[C@H](C)C[C@H](N(C)C)[C@H]2O)[C@](C)(O)C[C@@H](C)/C(=N/OCOCCOC)[C@H](C)[C@@H](O)[C@]1(C)O
inactive: S. cerevisiae deletion strains, locus YJR075W, strain HOC1, stronger effect = lower value 0.989 | S. cerevisiae deletion strains, locus YKL009W, strain mrt4, stronger effect = lower value 1.01 | S. cerevisiae deletion strains, locus YKL068W, stronger effect = lower value 1 | S. cerevisiae deletion strains, locus YKL085W, strain MDH1 (second series), stronger effect = lower value 1 | S. cerevisiae deletion strains, locus YKL085W, strain MDH1, stronger effect = lower value 1 | S. cerevisiae deletion strains, locus YKL160W, strain elf1, stronger effect = lower value 1.02 | S. cerevisiae deletion strains, locus YKL190W, strain CNB1, stronger effect = lower value 1 | S. cerevisiae deletion strains, locus YKR001C, strain vps1, stronger effect = lower value 1.01 | S. cerevisiae deletion strains, locus YKR026C, strain gcn3, stronger effect = lower value 1 | S. cerevisiae deletion strains, locus YKR091W, strain srl3, stronger effect = lower value 1 | S. cerevisiae deletion strains, locus YLL001W, strain dnm1, stronger effect = lower value 1.02 | S. cerevisiae deletion strains, locus YLL026W, stronger effect = lower value 1.01 | S. cerevisiae deletion strains, locus YLL041C, strain sdh2, stronger effect = lower value 1.01 | S. cerevisiae deletion strains, locus YLR027C, strain aat2, stronger effect = lower value 1.01 | S. cerevisiae deletion strains, locus YLR039C, strain RIC1, stronger effect = lower value 0.968 | S. cerevisiae deletion strains, locus YLR058C, strain SHM2, stronger effect = lower value 0.998 | S. cerevisiae deletion strains, locus YLR102C, strain apc9, stronger effect = lower value 0.989 | S. cerevisiae deletion strains, locus YLR113W, strain HOG1, stronger effect = lower value 0.967 | S. cerevisiae deletion strains, locus YLR221C, strain rsa3, stronger effect = lower value 1.01 | S. cerevisiae deletion strains, locus YLR258W, strain gsy2, stronger effect = lower value 1.02 | S. cerevisiae deletion strains, locus YLR262C, strain YPT6 (second series), stronger effect = lower value 0.989 | S. cerevisiae deletion strains, locus YLR262C, strain YPT6, stronger effect = lower value 0.997 | S. cerevisiae deletion strains, locus YLR268W, strain sec22, stronger effect = lower value 1.03 | S. cerevisiae deletion strains, locus YLR320W, strain mms22, stronger effect = lower value 0.993 | S. cerevisiae deletion strains, locus YLR330W, strain CHS5, stronger effect = lower value 1.01 | S. cerevisiae deletion strains, locus YLR342W, strain FKS1 (second series), stronger effect = lower value 1.01 | S. cerevisiae deletion strains, locus YLR342W, strain FKS1, stronger effect = lower value 1.02 | S. cerevisiae deletion strains, locus YLR357W, strain rsc2, stronger effect = lower value 1.05 | S. cerevisiae deletion strains, locus YLR370C, strain arc18, stronger effect = lower value 1.01 | S. cerevisiae deletion strains, locus YLR371W, strain rom2, stronger effect = lower value 0.972 | S. cerevisiae deletion strains, locus YLR418C, strain cdc73, stronger effect = lower value 1.03 | S. cerevisiae deletion strains, locus YML016C, strain PPZ1, stronger effect = lower value 1.01 | S. cerevisiae deletion strains, locus YML032C, strain rad52, stronger effect = lower value 1.01 | S. cerevisiae deletion strains, locus YML120C, strain ndi1, stronger effect = lower value 1.01 | S. cerevisiae deletion strains, locus YML124C, strain tub3, stronger effect = lower value 0.999 | S. cerevisiae deletion strains, locus YMR058W, strain fet3, stronger effect = lower value 1.01 | S. cerevisiae deletion strains, locus YMR078C, strain ctf18, stronger effect = lower value 1.01 | S. cerevisiae deletion strains, locus YMR125W, strain sto1, stronger effect = lower value 1.01 | S. cerevisiae deletion strains, locus YMR129W, stronger effect = lower value 1.02 | S. cerevisiae deletion strains, locus YMR205C, strain PFK2, stronger effect = lower value 0.99 | S. cerevisiae deletion strains, locus YMR223W, strain ubp8, stronger effect = lower value 1.03 | S. cerevisiae deletion strains, locus YMR231W, strain pep5, stronger effect = lower value 1.01 | S. cerevisiae deletion strains, locus YMR307W, strain GAS1, stronger effect = lower value 1.02 | S. cerevisiae deletion strains, locus YNL067W, strain RPL9B, stronger effect = lower value 0.986 | S. cerevisiae deletion strains, locus YNL071W, strain lat1, stronger effect = lower value 0.955 | S. cerevisiae deletion strains, locus YNL183C, strain NPR1, stronger effect = lower value 0.937 | S. cerevisiae deletion strains, locus YNL209W, strain ssb2, stronger effect = lower value 1.01 | S. cerevisiae deletion strains, locus YNL233W, strain BNI4, stronger effect = lower value 0.977 | S. cerevisiae deletion strains, locus YNL248C, strain rpa49, stronger effect = lower value 1.03 | S. cerevisiae deletion strains, locus YNL250W, strain rad50, stronger effect = lower value 1.05 | S. cerevisiae deletion strains, locus YNL271C, strain bni1, stronger effect = lower value 1.01 | S. cerevisiae deletion strains, locus YNL298W, strain CLA4, stronger effect = lower value 1.02 | S. cerevisiae deletion strains, locus YNL307C, strain MCK1, stronger effect = lower value 1 | S. cerevisiae deletion strains, locus YNL322C, strain KRE1 (second series), stronger effect = lower value 1.01 | S. cerevisiae deletion strains, locus YNR049C, strain mso1, stronger effect = lower value 1.01 | S. cerevisiae deletion strains, locus YNR052C, strain pop2, stronger effect = lower value 1 | S. cerevisiae deletion strains, locus YOL006C, strain TOP1, stronger effect = lower value 0.92 | S. cerevisiae deletion strains, locus YOL012C, strain htz1 1.11 | S. cerevisiae deletion strains, locus YOL147C, strain pex11, stronger effect = lower value 1.01 | S. cerevisiae deletion strains, locus YOR001W, strain rrp6, stronger effect = lower value 1.01 | S. cerevisiae deletion strains, locus YOR061W, strain CKA2, stronger effect = lower value 1 | S. cerevisiae deletion strains, locus YOR069W, strain VPS5, stronger effect = lower value 1.01 | S. cerevisiae deletion strains, locus YOR070C, strain gyp1, stronger effect = lower value 1 | S. cerevisiae deletion strains, locus YOR080W, strain dia2, stronger effect = lower value 1.02 | S. cerevisiae deletion strains, locus YOR083W, strain WHI5, stronger effect = lower value 1.02 | S. cerevisiae deletion strains, locus YOR106W, strain vam3, stronger effect = lower value 1.03 | S. cerevisiae deletion strains, locus YOR136W, strain idh2, stronger effect = lower value 1.02 | S. cerevisiae deletion strains, locus YOR144C, strain elg1, stronger effect = lower value 1 | S. cerevisiae deletion strains, locus YOR184W, strain ser1, stronger effect = lower value 1.01 | S. cerevisiae deletion strains, locus YOR231W, strain MKK1, stronger effect = lower value 0.988 | S. cerevisiae deletion strains, locus YOR265W, strain rbl2, stronger effect = lower value 1.01 | S. cerevisiae deletion strains, locus YOR270C, strain vph1, stronger effect = lower value 1.01 | S. cerevisiae deletion strains, locus YOR290C, strain snf2, stronger effect = lower value 1.01 | S. cerevisiae deletion strains, locus YOR316C, strain cot1, stronger effect = lower value 0.994 | S. cerevisiae deletion strains, locus YPL051W, strain arl3, stronger effect = lower value 1.01 | S. cerevisiae deletion strains, locus YPL055C, strain LGE1, stronger effect = lower value 0.988 | S. cerevisiae deletion strains, locus YPL078C, strain atp4, stronger effect = lower value 1.01 | S. cerevisiae deletion strains, locus YPL106C, strain sse1, stronger effect = lower value 1.04 | S. cerevisiae deletion strains, locus YPL240C, strain hsp82, stronger effect = lower value 1.01 | S. cerevisiae deletion strains, locus YPL241C, strain CIN2, stronger effect = lower value 1 | S. cerevisiae deletion strains, locus YPL256C, strain CLN2, stronger effect = lower value 0.994 | S. cerevisiae deletion strains, locus YPR119W, strain clb2, stronger effect = lower value 0.989 | S. cerevisiae deletion strains, locus YPR141C, strain kar3, stronger effect = lower value 1.01 | S. cerevisiae deletion strains, locus YPR163C, strain tif3, stronger effect = lower value 1 | S. cerevisiae deletion strains, locus YPR167C, strain met16, stronger effect = lower value 1.01 | S. cerevisiae deletion strains, strain wtn01, stronger effect = lower value 1.02 | S. cerevisiae strains, strain wild type, stronger effect = lower value 1.01
